# High-throughput results deposited in PubChem BioAssay by several laboratories.
# SARS 3CLpro inh – SARS-CoV 3CLpro protease inhibition | P0C6X7 | recombinant SARS-CoV 3CLpro, quenched FRET peptide cleavage | inhibition, % at 6 µM | 0.14% of 290,000 active | AID 1706; in the data active = inhibition above about 12%
# BoNT-F LC inh – BoNT F light chain protease inhibition. 0.22% of 360,000 active. Multiplex microsphere protease cleavage assay, flow cytometry. AID 588497. inhibition, % at 10 µM; in the data active = inhibition above about 35%, passing the limit was not always enough; inconclusive = no clear call, values can overlap the other calls
# Anthrax LF inh2 – blocks Bacillus anthracis lethal factor protease; multiplex microsphere protease cleavage assay, LF; 0.12% of 360,000 active; inhibition, % at 10 µM; P15917
# BoNT-A LC inh2 – inhibitors of Botulinum neurotoxin A light chain protease. inhibition, % at 10 µM. 0.17% of 360,000 active. multiplex microsphere protease substrate cleavage, flow cytometry
# BJeLR lethal – BJeLR cell viability loss. 0.17% of 300,000 active. inhibition, % (test concentration not listed). BJeLR (HRASV12) viability, CellTiter-Glo ATP luminescence, 48 h; in the data active = inhibition above about 50%; inconclusive = no clear call, values can overlap the other calls
# Autofluor counter – compound fluorescence in toxin protease inhibitor counterscreen | 3.1% of 360,000 active | fluorescence intensity (no concentration beside the values) | compound autofluorescence counterscreen, microsphere flow cytometry; stronger effect = higher value; in the data active = fluorescence intensity above about 16000; inconclusive = no clear call, values can overlap the other calls
# Numbers stand for hits; i = inactive; ? = inconclusive; nt = no result shown; ! = a repeat was not active. An excerpt weighted towards active compounds, which were near 3.6% of everything screened. Cut-off read from the data, not from the text of the source, unless noted: active = inhibition above about 30%; inconclusive = no clear call, values can overlap the other calls; inactive = below that.
SMILES,SARS 3CLpro inh,BoNT-F LC inh,Anthrax LF inh2,BoNT-A LC inh2,BJeLR lethal,Autofluor counter
Cc1cc(S(=O)(=O)N2CCCCC2CCNC(=O)C(=O)NCC2CCCO2)ccc1F (configuration not stated),nt,i,i,i,i,i
CCCCCC(=O)Nc1ccc(N2CCN(CC)CC2)c(Cl)c1,i,i,i,i,i,23051
CCOCCCNC(=O)c1c[nH]c2ccc(C)cc2c1=O,i,i,i,i,i,22538
CCCOC(=O)c1ccc(NC(=O)C(CC)CC)cc1,i,i,i,i,i,i
COc1cccc(-n2nnc3c(=O)n(CC(=O)N4CCC(Cc5ccccc5)CC4)cnc32)c1,i,i,i,?,i,24394
CCOc1cccc(C2/C(=C(/O)c3ccc4c(c3)CC(C)O4)C(=O)C(=O)N2Cc2ccncc2)c1 (configuration not stated),i,i,i,i,i,i
O=C(COc1ccccc1)NC1CCN(Cc2ccccc2)CC1,i,i,i,?,i,17241
COc1cccc(-c2cc(C(=O)NCCc3ccccc3)no2)c1,i,i,i,i,i,21462
CC(=NNC(=S)Nc1cccc(Cl)c1)c1ccccn1,nt,63,41,i,nt,i
COc1cc(-c2nn3c(Cc4ccccc4)nnc3s2)cc(OC)c1OC,i,i,i,i,i,22616
O=C1CCCCC(=O)N(c2ccccc2)c2ccccc21,i,i,i,i,i,16379
Cc1cccc(OCC(=O)Nc2cc(NC(=O)COc3cccc(C)c3)cc(C(=O)O)c2)c1,i,i,i,i,i,i
CC(NC(=O)C(=O)c1cn(CC(=O)N2CCOCC2)c2ccccc12)c1ccccc1 (configuration not stated),i,i,i,i,i,i
CC(C)c1[nH]c(=O)c(C#N)c2c1COC(C)(C)C2,i,i,i,i,i,21618
CC1=CC2=C(OC1N(C)C)c1cccc3cccc(c13)C2=O (configuration not stated),i,i,i,i,i,21836
Cc1nc(=O)c(-c2ccccc2)c(C)n1-c1ccc(C(=O)O)cc1,i,i,i,i,i,22979
COCCn1c(SCC(=O)N(C(C)C)C(C)C)nnc1-c1cc2ccccc2cc1O,i,i,i,?,i,23496
Cn1c(SCC(=O)NC2CCCC2)nnc1C(F)(F)F,nt,i,?,i,nt,i
Cc1ccc(CSc2nc3ccccc3cc2C=O)cc1,i,i,i,i,i,i
COc1ccc(S(=O)(=O)NCCCCNS(=O)(=O)c2ccc(OC)cc2)cc1,i,i,i,i,i,i
CCOC(=O)COn1c(=O)c(-c2ccc(OC)cc2)[n+]([O-])c2ccccc21,i,i,i,i,i,i
O=C(O)c1ccc(COc2c(F)c(F)c(F)c(F)c2F)o1,i,i,i,i,i,19586
N#Cc1cc(C(=O)Cc2ccccc2)c[nH]1,i,i,i,i,i,i
CCc1ccc(NC(=O)CC2C(=O)Nc3c2c(=O)n(C)c(=O)n3C)cc1 (configuration not stated),i,i,i,i,i,22007
C/C(N)=C(/C#N)C(=O)CSc1nnc(Nc2cccc(C)c2)s1,i,i,i,i,i,17498!
SMILES,SARS 3CLpro inh,BoNT-F LC inh,Anthrax LF inh2,BoNT-A LC inh2,BJeLR lethal,Autofluor counter
COc1ccc(NC(=O)C2CCCN2S(=O)(=O)c2ccc(C)cc2)cc1 (configuration not stated),i,i,i,i,i,17367
CCCCCn1c(CN2CCN(c3cccc(Cl)c3)CC2)nc2c1c(=O)[nH]c(=O)n2C,i,i,i,i,i,20547
COC(=O)c1ccc(CNC(=O)CSc2nc3ccccc3[nH]2)cc1,i,i,i,i,i,i
CC1(C)OC(=O)C=C[C@]2(C)[C@H]3CC[C@@]4(C)[C@H](C(=O)O)OC(=O)[C@H]5O[C@]54[C@]3(C)C(=O)C[C@@H]12,nt,i,i,i,nt,i
c1ccc(CC2CCN(c3nc(N4CCOCC4)nc(N4CCOCC4)n3)CC2)cc1,i,nt,nt,nt,nt,nt
CCOc1ccccc1/C=c1\sc2ncnn2c1=O,i,i,i,?,i,21270
Cc1ccc(S(=O)(=O)Nc2nc(C)c(NC(=O)OCCCl)s2)cc1,i,i,i,i,i,21860
COCCNC(=O)CN(CCc1ccccc1)S(=O)(=O)c1ccc(Br)cc1,i,i,i,i,i,i
CCOC(=O)c1sc2ncnc(NCC(c3cccs3)N(C)C)c2c1C (configuration not stated),i,i,i,i,i,24092
COc1ncnc2c1ncn2CCCNCC(C)c1ccccc1 (configuration not stated),nt,i,i,i,nt,i
COc1cc(/C=C/c2ccc3cccc(O)c3n2)cc(OC)c1OC,i,i,i,i,56.0,i
CCOC(=O)c1c[nH]c2c(Cl)c(Cl)ccc2c1=O,i,i,i,i,i,i
CC(=O)C1(C)C(=O)N(c2ccc(C)cc2)C(=O)N1c1ccc(C)cc1 (configuration not stated),nt,i,i,i,nt,i
Cc1ccc(C(=O)NC(=S)N2CC(C)OC(C)C2)cc1[N+](=O)[O-] (configuration not stated),i,i,i,i,nt,23557
CCCCNC(=O)C1(C)CCC(=O)N1c1cc(C(C)(C)C)nn1C (configuration not stated),nt,i,i,i,nt,i
O=C(Cc1ccccc1)NC1CCN(S(=O)(=O)c2ccc(C(=O)O)cc2)CC1,i,i,i,i,i,i
COc1ccc(-n2nnc3c(=O)n(Cc4cc(C)ccc4C)cnc32)cc1,i,i,i,i,i,17509
Cc1c(N2C(=O)CS/C2=N\N=C\c2ccc(Cl)cc2)c(=O)n(-c2ccccc2)n1C,i,i,i,i,nt,i
O=C1CCCC/C1=C\Nc1ccccc1C(=O)O,i,i,i,i,i,19879
CC(C)CCNC(=O)c1cnn2c(C(F)(F)F)cc(-c3ccco3)nc12,i,i,i,i,i,19781
CCCNC(=O)c1cc(C2CCCN(C(=O)c3cc(F)ccc3C)C2)on1 (configuration not stated),nt,i,i,i,nt,i
CCOC(=O)N1CCN(C(=O)CN(c2cccc(OC)c2)S(C)(=O)=O)CC1,i,i,i,?,i,19270
Cc1cc(C)c(OCC(=O)NCC(C)(C)N2CCOCC2)c(C)c1,nt,i,i,i,i,i
COc1ccc(OC)c(C2C(C#N)=C(N)Oc3c2c(C)nn3-c2cccc(Cl)c2)c1 (configuration not stated),i,i,i,?,i,20225
O=C(NCC(=O)N1CCN(Cc2ccccc2)CC1)c1cc(Cl)cc([N+](=O)[O-])c1,nt,i,i,i,nt,i
SMILES,SARS 3CLpro inh,BoNT-F LC inh,Anthrax LF inh2,BoNT-A LC inh2,BJeLR lethal,Autofluor counter
Cc1ccsc1/C=C1\SC(=S)N(CC2CCCO2)C1=O (configuration not stated),i,i,32,35,i,i
Cn1c(=O)c2c(nc(N3CCC(C(N)=O)CC3)n2CCSc2nc3ccccc3s2)n(C)c1=O,nt,i,i,i,i,i
COc1ccc2ccccc2c1CN1CCN(Cc2ccccc2)CC1,i,i,i,i,i,i
CCc1n[n+](CC(=O)c2ccccc2)c(N)s1,i,i,i,i,nt,i
CCCCN1C(=O)c2ccc(C(=O)NCc3ccco3)cc2C1=O,i,i,i,i,i,i
CCN1CCCc2cc(CN(CCN3CCOCC3)C(=S)Nc3cccc(Cl)c3)ccc21,i,i,i,i,i,i
CCNc1nc(Oc2ccc(C(=O)OCC)cc2)nc(SC)n1,i,i,i,i,i,i
Cc1nn(-c2ccccc2)c(C)c1/C=N/NC(=O)c1cc(-c2cccs2)[nH]n1,i,i,i,i,i,i
Cc1ccc(S(=O)(=O)Nc2nsc(N)n2)cc1,i,i,i,i,i,17173
